Data: PubChem BioAssay (Tox21)
Where “and” joins values, the source holds several entries; their conditions need not be identical. Equal entries are not always repeated. Inconclusive results are not listed. Calls of active or inactive are those of the source. Unless noted, the call rests on the fitted dose curve; in most records, active means well fitted curve in the direction sought with a large enough effect in the repeat runs; inconclusive means weak or mixed curves; inactive means no such curve, though single readings can be large; an effect the other way counts as inactive or inconclusive.

Legend:
[1] = target: Thyrotropin-releasing hormone receptor (Homo sapiens) (UniProt P34981); assay: qHTS assay to identify small molecule agonists of the thyrotropin-releasing hormone receptor (TRHR) signaling pathway (AID 1346891; calls by dose curve; further: series mostly up to about 58 µM)
Summary of the method: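 TRHR-expressing HEK293 cells were plated 18 h at 37 °C/5% CO2, loaded with calcium dye 2 h at 37 °C, then given compound in DMSO; fluorescence was read kinetically for 3 min at 1 s intervals.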

[2] = Human pregnane X receptor (PXR) small molecule agonists, qHTS cell viability counter screen (AID 1346977); further: nearly all actives have a fitted effect of over 50% in size; further: potency means the concentration at half of the fitted maximal effect
Summary of the method: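 PXR-Luc HepG2 cells in medium with 5% charcoal-stripped FBS were pre-incubated 5hr, then exposed to compounds for 24hr at 37C. Viability was read in the same wells by CellTiter-Fluor fluorescence, reagent added after 23hr with a 1hr incubation.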

[3] = Caspase-3/7 induction in HepG2 cells by small molecules, qHTS assay (AID 1346978); further: nearly all actives have a fitted effect of over 15% in size; further: potency means the concentration at half of the fitted maximal effect
Summary of the method: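 Wild-type HepG2 cells (2,000/well) were settled 5 h at 37 C, 5% CO2, then exposed to compounds in DMSO for 17 h. Caspase-3/7 activity was read by luminescence 30 min after adding Caspase-Glo 3/7 reagent at room temperature.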

[4] = Caspase-3/7 induction in CHO-K1 cells by small molecules, qHTS cell viability counter screen (AID 1346979); further: nearly all actives have a fitted effect of over 35% in size; further: potency means the concentration at half of the fitted maximal effect
Summary of the method: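 Wild-type CHO-K1 cells were seeded at 1,500 per well, rested 5hr at 37 C, then exposed to compounds in DMSO. After 16hr, CellTiter-Fluor reagent was added and fluorescence read 1hr later as the viability measure.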

[5] = Caspase-3/7 induction in CHO-K1 cells by small molecules, qHTS assay (AID 1346980); further: nearly all actives have a fitted effect of over 15% in size; further: potency means the concentration at half of the fitted maximal effect
Summary of the method: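 Wild-type cells were seeded at 1,500 per well and settled 5 hr at 37 C, 5% CO2, then exposed to DMSO-dissolved compounds for 17 hr. Caspase-Glo 3/7 reagent was added, and luminescence was read after 30min at room temperature.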

[6] = Caspase-3/7 induction in HepG2 cells by small molecules, qHTS cell viability counter screen (AID 1346981); further: nearly all actives have a fitted effect of over 30% in size; further: potency means the concentration at half of the fitted maximal effect
Summary of the method: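 Viability determined by CellTiter-Fluor fluorescence in HepG2 wells also used for the luminescent Caspase-Glo 3/7 read. Compounds were present for 16 hr at 37 C, 5% CO2 before reagent addition.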

[7] = target: Nuclear receptor subfamily 1 group I member 2 (Homo sapiens) (UniProt O75469); assay: Human pregnane X receptor (PXR) small molecule agonists, qHTS assay (AID 1346982); further: nearly all actives have a fitted effect of over 35% in size; further: potency means the concentration at half of the fitted maximal effect
Summary of the method: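 Compound-induced hPXR transactivation of a CYP3A4 luciferase reporter was scored in HepG2 PXR-Luc cells over 24 hr at 37 C, 5% CO2, by luminescence.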

[8] = target: Nuclear receptor subfamily 1 group I member 2 (Rattus norvegicus) (UniProt Q9R1A7); assay: Rat pregnane X receptor (rPXR) activation by small molecules, qHTS assay (AID 1346983); settings: rPXR luciferase reporter cells, One-Glo luminescence, 24 h; max activation: active compounds read high; further: nearly all actives have a fitted effect of over 20% in size
Summary of the method: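 Cell-based rPXR luciferase reporter assay, 2,000 cells per well, rested 5hr at 37 C before compound addition in DMSO, then 24 hr at 37 C. One-Glo reagent was added and luminescence read after 30 min at room temperature.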

[9] = target: Nuclear receptor subfamily 1 group I member 2 (Homo sapiens) (UniProt O75469); assay: CYP3A4 induction through human pregnane X receptor (PXR) by small molecules, qHTS assay (AID 1346984); further: nearly all actives have a fitted effect of over 40% in size; further: potency means the concentration at half of the fitted maximal effect
Summary of the method: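 Readings come from a luciferase reporter: DPX-2 cells, which are HepG2 cotransfected with PXR and a CYP3A4-promoter construct, were exposed to test compounds for 24 h at 37C before One-Glo detection.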

[10] = target: Nuclear receptor subfamily 1 group I member 2 (Homo sapiens) (UniProt O75469); assay: Human pregnane X receptor (PXR) activation by small molecules, qHTS assay (AID 1346985); further: nearly all actives have a fitted effect of over 40% in size
Summary of the method: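 DPX-2 cells (HepG2 co-transfected with a PXR response element and a CYP3A4-promoter luciferase construct) were seeded at 2,000 per well, rested 5 hr at 37C, then exposed to DMSO-dissolved compounds for 24 hr. Activation was read as luciferase luminescence.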

[11] = target: Cytochrome P450 2D6 (Homo sapiens) (UniProt P10635); assay: Cytochrome P450 Family 2 Subfamily D Member 6 (CYP2D6) small molecule antagonists: luciferase reporter qHTS assay (AID 1671196); further: nearly all actives have a fitted effect of over 50% in size; further: potency means the concentration at half of the fitted maximal effect
Summary of the method: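 Each well received CYP2D6 with its proluciferin substrate and chemical, sat 10 min, then got NADPH regeneration solution for 1 h at room temperature. Luminescence in RLU served as the activity measure.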

[12] = target: Cytochrome P450 2C19 (Homo sapiens) (UniProt P33261); assay: Cytochrome P450 Family 2 Subfamily C Member 19 (CYP2C19) small molecule antagonists: luciferase reporter qHTS assay (AID 1671197); further: nearly all actives have a fitted effect of over 65% in size; further: potency means the concentration at half of the fitted maximal effect
Summary of the method: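 Relative luminescence units recorded 20 min after the detection reagent stopped a 1 h, 37C CYP2C19 reaction on proluciferin substrate, which was started by NADPH regeneration following 10 min room-temperature compound preincubation; ketoconazole positive control.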

[13] = target: Cytochrome P450 2C9 (Homo sapiens) (UniProt P11712); assay: Cytochrome P450 Family 2 Subfamily C Member 9 (CYP2C9) small molecule antagonists: luciferase reporter qHTS assay (AID 1671198); further: nearly all actives have a fitted effect of over 50% in size; further: potency means the concentration at half of the fitted maximal effect
Summary of the method: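 CYP2C9 activity was measured with a P450-Glo proluciferin substrate. Enzyme–substrate mix was held with compound for 10 min at room temperature, then NADPH regeneration solution was added for 1 h at 37C. Luciferin product was read as luminescence.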

[14] = target: Cytochrome P450 1A2 (Homo sapiens) (UniProt P05177); assay: Cytochrome P450 Family 1 Subfamily A Member 2 (CYP1A2) small molecule antagonists: luciferase reporter qHTS assay (AID 1671199); further: nearly all actives have a fitted effect of over 50% in size; further: potency means the concentration at half of the fitted maximal effect
Summary of the method: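 Enzymatic CYP1A2 assay, human, luminescent: 10 min compound–enzyme–substrate preincubation, 1 h NADPH-dependent turnover, 20 min detection step, room temperature throughout. Reduced light indicates lower CYP1A2 activity.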

[15] = target: Voltage-gated inwardly rectifying potassium channel KCNH2 (Homo sapiens) (UniProt Q12809); assay: Human Ether-a-go-go-Related Gene (hERG) channel small molecule antagonists: fluorescence cell-based qHTS assay (AID 1671200); further: nearly all actives have a fitted effect of over 50% in size; further: potency means the concentration at half of the fitted maximal effect
Summary of the method: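 U2OS cells expressing the channel were plated at 1000 cells/well, incubated overnight at 37 C, then loaded with FluxOR II thallium-sensitive dye for 1 h at room temperature in the dark, with a further 10 min at room temperature before stimulation.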

[16] = target: Cytochrome P450 3A4 (Homo sapiens) (UniProt P08684); assay: Cytochrome P450 Family 3 Subfamily A Member 4 (CYP3A4) small molecule antagonists: luciferase reporter qHTS assay (AID 1671201); further: nearly all actives have a fitted effect of over 50% in size; further: potency means the concentration at half of the fitted maximal effect
Summary of the method: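 P450-Glo CYP3A4 system with proluciferin substrate; compounds preincubated 10 min RT with enzyme-substrate mix, then NADPH regeneration added for 1 h RT. Detection reagent 20 min, luminescence read as relative luminescence units.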
On the % scale 0 is the no-effect control and ±100 the full control effect.

Chain of Thyrotropin-releasing hormone receptor (Homo sapiens) (P34981 whole entry, looked up): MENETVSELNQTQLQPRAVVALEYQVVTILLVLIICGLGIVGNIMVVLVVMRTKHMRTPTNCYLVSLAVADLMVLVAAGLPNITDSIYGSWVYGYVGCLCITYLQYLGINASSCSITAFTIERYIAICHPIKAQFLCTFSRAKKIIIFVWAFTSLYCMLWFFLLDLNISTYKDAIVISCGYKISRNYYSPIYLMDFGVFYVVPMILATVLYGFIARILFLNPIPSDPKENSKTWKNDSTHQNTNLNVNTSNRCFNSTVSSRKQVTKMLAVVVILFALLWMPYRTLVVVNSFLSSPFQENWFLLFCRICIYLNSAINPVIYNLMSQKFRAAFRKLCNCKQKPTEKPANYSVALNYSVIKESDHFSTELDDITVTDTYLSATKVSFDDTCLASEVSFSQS
Chain of Cytochrome P450 1A2 (Homo sapiens) (P05177 whole entry, looked up): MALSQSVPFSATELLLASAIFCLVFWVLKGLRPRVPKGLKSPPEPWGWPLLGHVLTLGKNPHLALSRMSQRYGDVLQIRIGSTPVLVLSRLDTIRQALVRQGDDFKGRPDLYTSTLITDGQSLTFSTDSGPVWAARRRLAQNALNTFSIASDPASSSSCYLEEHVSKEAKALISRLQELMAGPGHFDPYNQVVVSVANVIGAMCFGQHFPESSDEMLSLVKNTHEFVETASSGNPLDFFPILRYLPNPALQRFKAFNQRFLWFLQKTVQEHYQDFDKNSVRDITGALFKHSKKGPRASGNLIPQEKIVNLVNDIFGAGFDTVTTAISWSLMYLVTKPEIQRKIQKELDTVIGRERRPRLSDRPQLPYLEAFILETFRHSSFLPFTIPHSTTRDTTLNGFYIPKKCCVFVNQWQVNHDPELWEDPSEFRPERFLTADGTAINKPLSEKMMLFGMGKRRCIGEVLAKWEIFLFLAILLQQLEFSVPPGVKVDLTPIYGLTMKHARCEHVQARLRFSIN
Chain of Cytochrome P450 2D6 (Homo sapiens) (P10635 whole entry, looked up): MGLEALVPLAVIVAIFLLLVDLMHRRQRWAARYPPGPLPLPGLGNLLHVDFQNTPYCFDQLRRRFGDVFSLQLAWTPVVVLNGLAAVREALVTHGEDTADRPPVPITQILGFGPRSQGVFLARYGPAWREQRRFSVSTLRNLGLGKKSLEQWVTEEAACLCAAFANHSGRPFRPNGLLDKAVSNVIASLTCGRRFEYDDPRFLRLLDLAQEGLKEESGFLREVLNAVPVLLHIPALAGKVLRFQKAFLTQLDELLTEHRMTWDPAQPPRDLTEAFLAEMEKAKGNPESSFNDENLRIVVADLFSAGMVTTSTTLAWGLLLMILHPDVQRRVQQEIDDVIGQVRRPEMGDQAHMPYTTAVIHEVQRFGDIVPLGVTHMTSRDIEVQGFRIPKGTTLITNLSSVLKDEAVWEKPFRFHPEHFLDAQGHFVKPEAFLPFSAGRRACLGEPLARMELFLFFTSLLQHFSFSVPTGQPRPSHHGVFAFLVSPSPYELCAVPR
Chain of Voltage-gated inwardly rectifying potassium channel KCNH2 (Homo sapiens) (Q12809 whole entry, looked up): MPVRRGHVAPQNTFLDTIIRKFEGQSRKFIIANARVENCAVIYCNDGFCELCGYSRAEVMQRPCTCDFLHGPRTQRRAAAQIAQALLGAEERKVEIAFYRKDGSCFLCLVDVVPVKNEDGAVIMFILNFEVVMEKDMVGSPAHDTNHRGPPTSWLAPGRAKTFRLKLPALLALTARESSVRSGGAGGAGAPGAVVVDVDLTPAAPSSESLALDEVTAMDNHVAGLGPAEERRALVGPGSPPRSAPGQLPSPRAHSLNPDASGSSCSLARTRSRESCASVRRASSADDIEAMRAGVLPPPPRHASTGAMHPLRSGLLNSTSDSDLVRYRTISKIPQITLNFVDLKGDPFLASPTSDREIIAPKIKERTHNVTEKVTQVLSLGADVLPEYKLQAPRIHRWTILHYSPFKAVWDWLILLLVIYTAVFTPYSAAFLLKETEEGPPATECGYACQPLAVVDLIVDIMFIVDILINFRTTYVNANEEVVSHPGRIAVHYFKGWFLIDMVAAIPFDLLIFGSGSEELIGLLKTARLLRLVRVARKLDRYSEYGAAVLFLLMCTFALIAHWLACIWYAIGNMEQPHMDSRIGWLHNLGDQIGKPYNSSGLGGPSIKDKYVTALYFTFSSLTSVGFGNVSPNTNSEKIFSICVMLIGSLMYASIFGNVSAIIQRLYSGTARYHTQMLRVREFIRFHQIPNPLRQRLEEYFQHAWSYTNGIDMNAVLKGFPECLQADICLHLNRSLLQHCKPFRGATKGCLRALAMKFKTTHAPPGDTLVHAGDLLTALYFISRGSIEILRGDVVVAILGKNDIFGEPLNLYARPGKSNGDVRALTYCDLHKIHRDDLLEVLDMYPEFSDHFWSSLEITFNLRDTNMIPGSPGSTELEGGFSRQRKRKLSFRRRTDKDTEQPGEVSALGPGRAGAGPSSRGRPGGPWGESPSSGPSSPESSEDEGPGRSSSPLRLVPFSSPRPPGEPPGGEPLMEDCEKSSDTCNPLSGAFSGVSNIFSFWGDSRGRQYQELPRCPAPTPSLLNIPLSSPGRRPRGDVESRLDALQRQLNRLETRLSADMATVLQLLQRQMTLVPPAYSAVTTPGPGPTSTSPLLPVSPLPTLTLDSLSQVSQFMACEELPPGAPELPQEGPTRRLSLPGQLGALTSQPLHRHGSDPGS
Chain of Nuclear receptor subfamily 1 group I member 2 (Homo sapiens) (O75469 whole entry, looked up): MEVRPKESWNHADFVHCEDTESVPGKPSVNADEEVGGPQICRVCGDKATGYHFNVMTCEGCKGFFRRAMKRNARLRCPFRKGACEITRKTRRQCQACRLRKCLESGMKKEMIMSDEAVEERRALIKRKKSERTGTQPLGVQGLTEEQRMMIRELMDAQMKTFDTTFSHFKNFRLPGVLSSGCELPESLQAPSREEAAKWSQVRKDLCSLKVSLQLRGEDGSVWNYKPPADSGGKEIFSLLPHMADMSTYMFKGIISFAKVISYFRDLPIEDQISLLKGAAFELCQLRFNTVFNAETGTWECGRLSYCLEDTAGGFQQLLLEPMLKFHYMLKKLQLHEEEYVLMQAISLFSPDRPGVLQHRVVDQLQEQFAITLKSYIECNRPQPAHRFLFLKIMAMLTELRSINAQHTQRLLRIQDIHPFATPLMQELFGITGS
Chain of Nuclear receptor subfamily 1 group I member 2 (Rattus norvegicus) (Q9R1A7 whole entry, looked up): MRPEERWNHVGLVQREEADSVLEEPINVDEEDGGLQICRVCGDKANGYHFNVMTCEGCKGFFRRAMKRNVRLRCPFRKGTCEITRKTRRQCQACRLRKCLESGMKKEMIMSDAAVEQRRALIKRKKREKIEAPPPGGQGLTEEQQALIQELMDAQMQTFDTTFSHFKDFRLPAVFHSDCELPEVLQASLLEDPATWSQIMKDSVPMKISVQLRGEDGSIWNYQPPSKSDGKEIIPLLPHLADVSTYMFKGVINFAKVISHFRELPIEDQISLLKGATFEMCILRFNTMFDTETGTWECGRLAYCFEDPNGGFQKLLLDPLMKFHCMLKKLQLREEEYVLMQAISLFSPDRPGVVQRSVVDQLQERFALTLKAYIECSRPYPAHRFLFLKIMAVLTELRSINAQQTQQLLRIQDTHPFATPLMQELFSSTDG
Chain of Cytochrome P450 3A4 (Homo sapiens) (P08684 whole entry, looked up): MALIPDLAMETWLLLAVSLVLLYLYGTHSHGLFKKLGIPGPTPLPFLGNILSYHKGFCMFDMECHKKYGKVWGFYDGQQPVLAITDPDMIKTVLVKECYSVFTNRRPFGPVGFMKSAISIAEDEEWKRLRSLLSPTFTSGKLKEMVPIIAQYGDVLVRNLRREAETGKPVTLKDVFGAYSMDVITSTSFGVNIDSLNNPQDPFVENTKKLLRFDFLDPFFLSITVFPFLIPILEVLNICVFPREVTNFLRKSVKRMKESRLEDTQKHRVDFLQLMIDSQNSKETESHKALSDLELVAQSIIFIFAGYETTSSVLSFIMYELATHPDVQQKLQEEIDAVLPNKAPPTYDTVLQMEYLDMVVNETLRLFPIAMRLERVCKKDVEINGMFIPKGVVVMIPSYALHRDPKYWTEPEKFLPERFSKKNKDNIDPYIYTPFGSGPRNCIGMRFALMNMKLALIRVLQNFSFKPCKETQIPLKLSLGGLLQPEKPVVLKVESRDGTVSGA
Chain of Cytochrome P450 2C9 (Homo sapiens) (P11712 whole entry, looked up): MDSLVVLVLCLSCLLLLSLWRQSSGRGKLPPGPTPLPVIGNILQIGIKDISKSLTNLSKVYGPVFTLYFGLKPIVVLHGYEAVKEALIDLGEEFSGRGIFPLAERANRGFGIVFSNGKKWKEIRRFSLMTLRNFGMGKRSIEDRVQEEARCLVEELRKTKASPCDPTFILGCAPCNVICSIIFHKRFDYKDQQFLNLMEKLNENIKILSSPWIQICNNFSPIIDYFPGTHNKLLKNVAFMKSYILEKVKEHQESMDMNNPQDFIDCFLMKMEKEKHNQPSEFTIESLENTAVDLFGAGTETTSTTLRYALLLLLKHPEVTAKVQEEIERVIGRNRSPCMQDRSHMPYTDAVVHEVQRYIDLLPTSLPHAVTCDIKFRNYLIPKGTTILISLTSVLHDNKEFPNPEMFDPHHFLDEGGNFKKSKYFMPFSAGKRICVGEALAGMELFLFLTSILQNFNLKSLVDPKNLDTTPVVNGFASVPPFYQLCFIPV
Chain of Cytochrome P450 2C19 (Homo sapiens) (P33261 whole entry, looked up): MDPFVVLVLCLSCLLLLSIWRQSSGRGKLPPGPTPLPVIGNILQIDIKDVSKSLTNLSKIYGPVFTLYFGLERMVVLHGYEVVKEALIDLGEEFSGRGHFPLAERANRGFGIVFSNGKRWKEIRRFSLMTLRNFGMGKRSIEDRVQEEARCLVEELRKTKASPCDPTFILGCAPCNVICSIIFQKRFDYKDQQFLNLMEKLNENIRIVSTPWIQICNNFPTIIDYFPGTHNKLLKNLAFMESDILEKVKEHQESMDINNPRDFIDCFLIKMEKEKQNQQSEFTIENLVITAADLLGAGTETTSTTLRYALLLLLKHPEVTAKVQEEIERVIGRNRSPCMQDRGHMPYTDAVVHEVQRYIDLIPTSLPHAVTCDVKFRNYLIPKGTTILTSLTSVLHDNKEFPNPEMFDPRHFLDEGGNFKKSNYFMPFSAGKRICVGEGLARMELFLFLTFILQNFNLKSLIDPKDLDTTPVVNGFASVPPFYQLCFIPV

CC1=C(C)C(=O)C(C(CCCCCC(=O)O)c2ccccc2)=C(C)C1=O (centres undefined)
inactive: outcome [1] | Potency [2] | Potency [3] | Potency [5] | Potency [6] | Potency [7] | max activation [8] -6.02% | Potency [10] | Potency [11] | Potency [14] | Potency [15] | Potency [16]
active: Potency [4] 26.6 µM | Potency [9] 10 µM | Potency [12] 24.5 µM | Potency [13] 17.4 µM

O=c1c2ccccc2oc2ccccc12
inactive: outcome [1] | Potency [2] | Potency [3] | Potency [4] | Potency [5] | Potency [6] | Potency [7] | Potency [11] | Potency [15] | Potency [16]
active: Potency [12] 28.3 µM | Potency [13] 39.9 µM | Potency [14] 0.564 µM

Cc1ccc(NC=O)c(C)c1
active: Potency [14] 35.6 µM
inactive: outcome [1] | Potency [2] | Potency [3] | Potency [4] | Potency [5] | Potency [6] | Potency [7] | Potency [11] | Potency [12] | Potency [13] | Potency [15]

CCCC1CCCC(=O)O1 (centres undefined)
inactive: outcome [1] | Potency [2] | Potency [3] | Potency [4] | Potency [5] | Potency [6] | Potency [7] | Potency [11] | Potency [12] | Potency [14] | Potency [15]
active: Potency [13] 39.9 µM | Potency [16] 39.9 µM

CCC(CC)C(=O)O
inactive: outcome [1] | Potency [2] | Potency [3] | Potency [4] | Potency [5] | Potency [6] | Potency [7] | Potency [11] | Potency [12] | Potency [13] | Potency [14] | Potency [15] | Potency [16]

CO[C@@H]1COCC[C@@H]1N[C@@H]1CC[C@@](C(=O)N2CCc3ncc(C(F)(F)F)cc3C2)(C(C)C)C1
inactive: outcome [1] | Potency [2] | Potency [3] | Potency [4] | Potency [5] | Potency [6] | Potency [7] | Potency [12] | Potency [13] | Potency [14]
active: Potency [11] 35.4 µM

Nc1ccc(C(=O)Oc2ccccc2)c(O)c1
inactive: outcome [1] | Potency [2] | Potency [3] | Potency [4] | Potency [5] | Potency [6] | Potency [7] | max activation [8] 0.405% | Potency [9] | Potency [10] | Potency [15]
active: Potency [13] 27.5 µM | Potency [14] 11.5 µM

O=C1CCCN1CCO
active: Potency [14] 39.9 µM
inactive: outcome [1] | Potency [2] | Potency [3] | Potency [4] | Potency [5] | Potency [6] | Potency [7] | Potency [11] | Potency [12] | Potency [13] | Potency [15] | Potency [16]

CCN(CCCCOC(=O)c1ccc(OC)c(OC)c1)C(C)Cc1ccc(OC)cc1 (centres undefined)
active: Potency [15] 3.38 µM
inactive: outcome [1] | Potency [2] | Potency [3] | Potency [4] | Potency [5] | Potency [6] | Potency [7] | max activation [8] 3.44% | Potency [9] | Potency [10] | Potency [13] | Potency [14]

C1=COCCC1
inactive: outcome [1] | Potency [2] | Potency [3] | Potency [4] | Potency [5] | Potency [6] | Potency [7] | Potency [11] | Potency [12] | Potency [13] | Potency [14] | Potency [16]

Cc1cc(C)c(C)c(O)c1
active: Potency [14] 31.7 µM
inactive: outcome [1] | Potency [2] | Potency [3] | Potency [4] | Potency [5] | Potency [6] | Potency [7] | Potency [11] | Potency [12] | Potency [13] | Potency [15] | Potency [16]

Clc1cccc(C(c2ccc3nc[nH]c3c2)n2ccnc2)c1 (centres undefined)
inactive: outcome [1] | Potency [2] | Potency [3] | Potency [4] | Potency [5] | Potency [6] | Potency [7] | Potency [9] | Potency [15]
active: Potency [12] 2.75 µM | Potency [13] 8.71 µM | Potency [14] 15.5 µM

CC(C)C[C@H](NC(=O)[C@H](Cc1ccccc1)NC(=O)c1cnccn1)B(O)O
inactive: outcome [1] | max activation [8] -18.4% and -17.1% | Potency [9] | Potency [10] | Potency [11] | Potency [15]
active: Potency [2] 0.0422 µM | Potency [3] 0.211 µM | Potency [4] 0.0168 µM | Potency [5] 0.0067 µM | Potency [6] 0.0841 µM | Potency [7] 0.0084 µM | Potency [12] 34.7 µM | Potency [14] 24.5 µM

CCOc1ccc2c(c1)C(C)CC(C)(C)N2 (centres undefined)
inactive: outcome [1] | Potency [2] | Potency [3] | Potency [4] | Potency [5] | Potency [6] | Potency [15]
active: Potency [7] 34.4 µM | Potency [11] 11.2 µM | Potency [12] 1.26 µM | Potency [13] 14.2 µM | Potency [14] 35.6 µM | Potency [16] 7.96 µM

O=C(c1ccco1)N1CCNCC1
inactive: outcome [1] | Potency [2] | Potency [3] | Potency [4] | Potency [5] | Potency [6] | Potency [7] | Potency [11] | Potency [12] | Potency [13] | Potency [14] | Potency [15] | Potency [16]

OCCCO
inactive: outcome [1] | Potency [2] | Potency [3] | Potency [4] | Potency [5] | Potency [6] | Potency [7] | Potency [11] | Potency [12] | Potency [13] | Potency [14] | Potency [15] | Potency [16]

O=C(O)c1c2ccccc2cc2ccccc12
inactive: outcome [1] | Potency [2] | Potency [3] | Potency [4] | Potency [5] | Potency [6] | Potency [7] | Potency [11] | Potency [12] | Potency [15] | Potency [16]
active: Potency [13] 31.6 µM | Potency [14] 10 µM

CCCCOc1ccc(N)cc1
inactive: outcome [1] | Potency [2] | Potency [3] | Potency [4] | Potency [5] | Potency [6]
active: Potency [7] 54.5 µM | Potency [11] 39.9 µM | Potency [12] 28.3 µM | Potency [13] 39.9 µM | Potency [14] 11.2 µM

CCCC(=O)OCCC(C)C
inactive: outcome [1] | Potency [2] | Potency [3] | Potency [4] | Potency [5] | Potency [6] | Potency [7] | Potency [11] | Potency [12] | Potency [13] | Potency [14] | Potency [15] | Potency [16]
